Hits are enriched below; roughly 1.8% of the tested compounds scored in any of these assays.
GRK2 aptamer HTS: inhibitors of human GRK2 displacing RNA aptamer | P25098 | bead flow cytometry, FAM-aptamer displacement from GRK2 | inhibition of aptamer binding, % at 10 µM | 330,000 tested, 0.59% active | AID 488847;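 active = inhibition of aptamer binding above 40%, roughly 3 SD of noise, on plates passing a quality check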;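 also: median bead fluorescence of bound FAM aptamer so fluorescent compounds give negative values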
VLA-4 inh: inhibition in a human VLA-4 binding assay; P13612; VLA-4 expressing cells, ligand binding flow cytometry; inhibition, % (about 7 µM as worked out from the volumes in the protocol); 330,000 tested, 0.2% active
LANA-H2B inh: blocks KSHV LANA binding to histone H2A/H2B. Q9QR71. cell-free LANA-H2A/H2B peptide, fluorescence polarization. inhibition, % (concentration not given with the values). 320,000 tested, 0.6% active; in the data active = inhibition mostly above about 10%, no sharp cut-off; inactive = mostly below about 6.7%
HDAC3 inh: blocks human histone deacetylase 3; recombinant HDAC3, fluorogenic peptide/trypsin coupled, fluorescence; 320,000 tested, 0.15% active; inhibition, % at 8.3 µM; in the data active = inhibition above about 26%, passing the limit was not always enough; inconclusive = no clear call, values can overlap the other calls
DSG3 Ab inh: human desmoglein-3 autoantibody binding inhibition; P32926; DSG3-coupled beads, scFv-anti-DSG3-GFP binding, flow cytometry; hits give low values; binding (percent of control), % at 10 µM; 310,000 tested, 0.48% active; AID 588358;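 active = binding more than 3 SD below its plate's average and above zero; inconclusive = below that plate limit but binding exactly zero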;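 also: hits lower antibody fragment binding to DSG3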
PKD1 kinase inh: inhibitors of human PKD1 kinase; PKD1 kinase fluorescence polarization assay; inhibition, % (concentration not given with the values); 200,000 tested, 0.056% active
Target sequence (Q15139 whole entry, looked up): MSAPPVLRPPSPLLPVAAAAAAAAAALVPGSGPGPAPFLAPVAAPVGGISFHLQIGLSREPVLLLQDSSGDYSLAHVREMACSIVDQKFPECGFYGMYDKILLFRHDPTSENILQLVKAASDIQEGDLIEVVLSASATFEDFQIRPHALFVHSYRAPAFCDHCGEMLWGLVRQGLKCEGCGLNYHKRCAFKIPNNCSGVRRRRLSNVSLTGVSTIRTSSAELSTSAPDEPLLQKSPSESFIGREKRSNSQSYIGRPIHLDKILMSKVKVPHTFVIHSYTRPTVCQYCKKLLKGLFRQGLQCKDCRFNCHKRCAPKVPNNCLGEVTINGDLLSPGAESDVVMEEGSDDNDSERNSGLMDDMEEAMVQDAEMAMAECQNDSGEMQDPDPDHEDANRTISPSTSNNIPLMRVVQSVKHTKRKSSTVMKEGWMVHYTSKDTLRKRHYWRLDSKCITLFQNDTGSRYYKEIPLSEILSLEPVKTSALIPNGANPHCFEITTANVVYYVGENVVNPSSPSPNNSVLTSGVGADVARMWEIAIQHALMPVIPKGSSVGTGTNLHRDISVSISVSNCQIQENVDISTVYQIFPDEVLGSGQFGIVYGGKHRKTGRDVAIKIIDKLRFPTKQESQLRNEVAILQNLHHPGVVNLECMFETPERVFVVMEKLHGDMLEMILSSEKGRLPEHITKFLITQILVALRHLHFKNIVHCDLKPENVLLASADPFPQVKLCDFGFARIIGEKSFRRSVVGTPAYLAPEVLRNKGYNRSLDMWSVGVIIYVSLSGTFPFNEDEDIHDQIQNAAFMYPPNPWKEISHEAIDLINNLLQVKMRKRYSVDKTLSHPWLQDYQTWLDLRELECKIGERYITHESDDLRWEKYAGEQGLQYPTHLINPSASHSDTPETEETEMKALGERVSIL
Numbers without * were called inactive; i = inactive; ? = inconclusive; . = not tested or not shown. Rule as the data show it, unless noted: active = inhibition above about 50%; inactive = the rest.

SMILES	GRK2 aptamer HTS	VLA-4 inh	LANA-H2B inh	HDAC3 inh	DSG3 Ab inh	PKD1 kinase inh
O=C(CCNC(=O)c1ccc(Br)cc1)NCc1cccnc1	0.0	10.9	22.0*	0.3	106.7	.
Cc1c(Cl)cccc1N(CC(=O)O)S(C)(=O)=O	0.0	-3.7	11.0*	-2.5	104.7	12.7
COC(=O)c1ccc(NC(=O)COc2ccc([N+](=O)[O-])cc2)cc1	2.0	16.9	19.8*	-5.9	95.3	.
Cc1ccc(S(=O)(=O)N2CCN(C(=O)n3ccnc3)CC2)cc1	0.0	0.7	31.0*	3.0	101.2	.
Cc1nn(C(=O)CNC(=O)c2ccccc2)c(C)c1C	0.0	18.1	9.6*	-1.0	109.7	-7.2
Cc1onc(-c2ccccc2)c1C(=O)NC(=S)NNC(=O)c1ccncc1	74.0*	15.8	-4.6	-7.8	95.6	-4.8
COC(=O)c1ccc(NS(=O)(=O)c2ccc3c(c2)n(C)c(=O)n3C)cc1	.	-3.1	1.1	1.4	75.9*	.
C=CCNC(=O)CCC(=O)NNc1nc2ccccc2c2nc(-c3ccccc3)nn12	0.0	2.7	6.4	3.8	97.8	-0.7
C=CCn1c(SCC#N)nnc1-c1ccc2ncccc2c1	0.0	9.1	6.2	-1.6	.	.
CS(=O)(=O)N1CCN(C(=O)c2cc(-c3cccs3)nc3ccccc23)CC1	2.0	-2.3	0.5	-51.3	.	-5.1
Cc1ccccc1NC(=S)NCc1ccc2c(c1)cc(C)n2C	0.0	7.5	-0.8	-1.0	66.0*	-5.3
CCOC(=O)N1CCN(C(=O)c2cc3cc(C)ccc3[nH]2)CC1	0.0	5.5	12.8*	-5.4	95.5	.
COc1ccc(/C=C(\NC(=O)c2ccc(OC)cc2)C(=O)Nc2ccc(C(=O)O)cc2)cc1	1.0	26.4	1.0	5.3	91.6	.
COc1ccc(Cl)cc1NC(=O)c1cc(-c2ccc(C)cc2O)n[nH]1	0.0	2.0	23.1*	-0.7	92.2	.
CCOc1ccc(/C=C/C(=O)OC(C)C(=O)NC2CCCCC2C)cc1OC (centres undefined)	1.0	-2.5	-10.6	5.1	103.1	.
CCOC(=O)C1(Cc2ccccc2C(F)(F)F)CCN(CCCn2cccn2)CC1	0.0	-13.2	14.3*	1.1	.	-6.4
O=C([C@@H]1CCCN1C(=O)c1cccs1)N1CCN(S(=O)(=O)c2cccc(F)c2)CC1	3.0	14.2	10.6*	4.8	98.2	.
CCOCCCNc1ncnc2c1[nH]c1ccccc12	0.0	3.0	6.8	3.4	.	-2.2
Cc1csc(CCc2nc(C)cs2)n1	0.0	4.6	8.4*	-1.5	108.1	-1.6
COc1ccc(C2c3[nH]c4ccccc4c3C[C@H]3C(=O)N(C4CCN(Cc5ccccc5)CC4)CC(=O)N23)c(OC)c1 (some centres undefined)	0.0	2.5	0.2	-0.5	98.3	.
CCN(CC(=O)Nc1ccccc1OC)C(=O)CSCC(=O)Nc1ccc(OC)cc1	0.0	-5.0	1.4	-12.0	105.3	.
CC(C)C(C(=O)O)N1CCS(=O)(=O)CC1 (centres undefined)	4.0	24.4	-0.7	-0.5	81.5	1.3
Cc1ccc(S(=O)(=O)Cc2ccc([N+](=O)[O-])cc2)cc1	0.0	-4.1	15.8*	-5.0	103.7	.
COc1ccc(Nc2nc(C(=O)N3CCc4ccccc4C3)cs2)cc1	2.0	-15.0	19.4*	4.0	100.8	1.5
O=C(c1cc2cc(Br)ccc2o1)N1CCN(c2ccccc2)CC1	0.0	16.7	16.0*	0.4	121.5	.
SMILES	GRK2 aptamer HTS	VLA-4 inh	LANA-H2B inh	HDAC3 inh	DSG3 Ab inh	PKD1 kinase inh
CN(C)Cc1cc(O)c(CN(C)C)cc1O	7.0	-1.9	-0.8	2.7	92.0*	.
CCCCCOc1ccc(C(=O)CCC(=O)NC(C)c2ccc(S(N)(=O)=O)cc2)cc1 (centres undefined)	1.0	6.7	0.7	10.4	110.2	.
COc1ccc(-c2cc3nc(C)c(CCC(=O)NCc4ccco4)c(C)n3n2)c(OC)c1	3.0	6.7	-4.6	-3.7	101.9	-9.2
CC(C)(C)C1CCC(C(=O)Nc2ccccc2)CC1 (centres undefined)	0.0	10.5	-4.0	-0.1	66.0*	-1.2
Cc1cc(NC(=O)CCC(=O)N(Cc2ccco2)C(C(=O)NCC2CCCO2)c2ccncc2)no1 (centres undefined)	0.0	1.6	7.4	-1.0	81.2	74.3*
CCN(CC)S(=O)(=O)c1ccc(N/N=C/c2cc(OC)c(OC)cc2OC)nc1	0.0	7.9	-2.3	-1.5	62.8*	4.3
CCOC(=O)C(=Cc1ccc(Br)cc1)C(=O)OCC	0.0	0.1	3.8	3.2	101.4	.
O=C(CCCN1C(=O)C(c2ccccc2)Oc2cccnc21)Nc1ccccc1Cl (centres undefined)	0.0	2.1	7.8	2.7	106.8	.
N#Cc1c2ncn(CC(=O)c3ccc(Br)cc3)c(=O)c2c2n1CCC2	0.0	7.8	-0.6	-3.5	30.0*	-14.3
CCn1c(COc2ccccc2Cl)nnc1SCC(=O)Nc1ncccc1C	4.0	24.2	0.1	-7.2	101.3	-4.8
Cc1cccc(-c2n[nH]c(=S)n2/N=C/c2ccc(C)o2)c1	47.0*	-1.9	0.2	6.7	97.6	-5.2
COC(=O)c1ccccc1C(=O)N(Cc1cccnc1)CC1CCCN(C2CCCCC2)C1 (centres undefined)	0.0	-104.9	1.7	4.9	143.9	.
CCC(C)NC(=O)c1ccc2c(c1)N(Cc1ccccc1)C(=O)CS2 (centres undefined)	0.0	9.8	0.8	-13.2	113.7	-9.2
CCCNC(=O)CS(=O)(=O)Cc1nc(-c2cccc(OC)c2)oc1C	0.0	-3.6	-2.8	.	87.9	-0.8
CC(C)(C)NC(=O)CN1C(=O)c2cccc3cccc1c23	.	.	.	.	90.3	.
CS(=O)(=O)N1CCN(C(=O)c2cc(-c3ccccc3)nc3ccccc23)CC1	0.0	-5.8	9.7*	-3.6	102.8	4.6
O=C(COC(=O)c1ccc(S(=O)(=O)N2CCOCC2)cc1)Nc1ccccc1F	2.0	10.1	-3.0	-2.6	?	.
N=c1sccn1CC(=O)Nc1cccc2ccccc12	0.0	-0.1	-3.1	-2.8	96.4	4.8
Cc1ccc(C(=O)N2CCN(c3ccc(C(F)(F)F)cn3)CC2)o1	3.0	4.3	-1.4	1.1	107.1	.
CCOc1ccc2nc(SCC(=O)Nc3ccc4c(c3)OCCO4)[nH]c2c1	0.0	4.4	2.2	8.5	104.2	1.7
CCN(CC)c1ccc2c(-c3ccc(S(=O)(=O)O)cc3S(=O)(=O)[O-])c3ccc(=[N+](CC)CC)cc-3oc2c1	0.0	-213.9	149.8*	4.1	?	.
CCCCN(C)Cc1c(C(=O)N2CCc3ccccc3C2)nc2ccc(Cl)cn12	1.0	0.9	-2.8	5.2	100.2	-5.1
COCCSc1nnc(NC(=O)C(C)(C)C)s1	0.0	8.9	43.3*	-6.6	104.7	-3.6
COc1ccc(NC(=O)CN(C)C(=O)c2cc(-c3ccco3)nc3ccccc23)cc1	76.0*	0.1	0.3	2.9	91.8	.
C[C@]12CC[C@@H]3c4ccc(O)cc4C(=O)C[C@H]3[C@@H]1CC[C@@H]2O	2.0	-1.8	3.5*	-1.4	96.9	.
CN(C)C(=O)c1cn(N(C)c2ncc(C(F)(F)F)cc2Cl)c(=O)c2ccccc12	0.0	7.5	6.9	-9.8	102.8	4.1
CCCCCCCCNCCS(=O)(=O)NN1CCOCC1	0.0	.	.	.	101.6	.

Screening results as filed in PubChem BioAssay.
